Measured values taken from PubChem BioAssay (Tox21).
Inconclusive results are not listed. Calls of active or inactive are those of the source. Calls follow the shape of the dose curve; as a rule, active = well fitted cell-killing curve with a large enough effect in the repeat runs; inconclusive = weak or mixed curves, or effect the other way; inactive = no such curve, though single readings can be large or run the other way.

experiment: qHTS assay to identify small molecule antagonists of the glucocorticoid receptor (GR) signaling pathway - cell viability counter screen (AID 720693); conditions: GR-bla HeLa viability, CellTiter-Glo luminescence, 18 h, with 5 nM dexamethasone present; series mostly up to 58.5 µM; viability change, negative = cytotoxic: at the top concentration; also: nearly all actives have a fitted effect of over 55% in size
Description: National Center for Advancing Translational Sciences [NCATS]
NIH Chemical Genomics Center [NCGC]
U.S. Environmental Protection Agency [EPA]
National Institutes of Environmental Health Sciences [NIEHS]
National Toxicology Program [NTP]
U.S. Food and Drug Administration [FDA]
The Glucocorticoid receptor (GR) is one of the members of the nuclear receptor family of ligand-dependent transcription factors. GR plays a critical role in carbohydrate, protein and lipid metabolisms and programmed cell death. CellSensor GR-bla HeLa cell line (Invitrogen) contains a beta-lactamase reporter gene under the control of the glucocorticoid response element stably integrated into HeLa cells, a cervical cancer cell line that expresses glucocorticoid receptor. The activation of the reporter gene under culture conditions can be detected by fluorescence intensity. This cell line has been used to screen the Tox21 10K compound library and to identify the compounds that inhibit the GR signaling. The cytotoxicity of the Tox21 compound library against the GR-bla HeLa cell line was tested in parallel by measuring the cell viability using CellTiter-Glo assay in the same wells.
Tox21 Assay Protocol Summary:
The GR-bla HeLa cells were dispensed at 1500 cells/5 ul/well in 1536-well black wall/clear bottom plates using a Multidrop Combi (ThermoFisher Scientific, Waltham, MA) dispenser. After the assay plates were incubated at a 37 C/5% CO2 incubator for 4 hours, 23 nL of compounds dissolved in DMSO, positive controls or DMSO only was transferred to the assay plate by a pintool station (Kalypsys, San Diego, CA), followed by addition of 1 uL of dexamethasone (5 nM, final concentration in the well). The plates were incubated at 37 C for 18 hours. After 1 uL of LiveBLAzerTM B/G FRET substrate was added using a Flying Reagent Dispenser (Aurora Discovery, San Diego, CA), the plates were incubated at room temperature (RT) for 2 hours, and fluorescence intensity was measured by an Envision plate reader (PerkinElmer, Shelton, CT). After measurement of bla assay, 3 ul CellTiter-Glo (Promega, Madison, WI) was added to measure the cytotoxicity and the plates were then incubated at RT for 30 min. The luminescence was measured using a ViewLux (Perkin Elmer) plate reader.
% is scaled to controls: 0 for no effect and ±100 for the full control effect.

Structure (SMILES) | viability change, negative = cytotoxic | outcome
COc1cc(C(=S)N2CCOCC2)cc(OC)c1OC | 11.7% (inactive) | 
O=C1O[C@@H]2[C@@H](O)[C@H](O)O[C@@H]2[C@H]1O |  | inactive
CN1CCN(CC(=O)N2c3ccccc3C(=O)Nc3cccnc32)CC1 | 0.182% (inactive) | 
CNC(=O)[C@H]1O[C@@H](n2cnc3c(NCc4cc(Cl)ccc4OCc4cc(C)no4)ncnc32)[C@H](O)[C@@H]1N | -5.04% (inactive) | 
CCCCCCOc1ccccc1C(N)=O | 16.8% (inactive) | 
COc1ccc(Br)c(C)c1 | 0.269% [at 78.9 µM] (inactive) | 
CCCCCCCCOS(=O)(=O)O | 1.64% (inactive) | 
O=C(O)c1cc(Cl)cc([N+](=O)[O-])c1Cl | 3.82% (inactive) | 
N#Cc1ccc(C(=O)O)cc1 | -7.44% (inactive) | 
OCCN(CCO)c1cccc(Cl)c1 | 5.35% (inactive) | 
CCCCN | 0.266% (inactive) | 
NC(CO)C(=O)NNCc1ccc(O)c(O)c1O (stereo not given) | 7.16% (inactive) | 
NS(=O)(=O)c1ccc(NC(=O)CCC(=O)O)cc1 | 5.54% (inactive) | 
C=C(C)C(=O)OCC(C)(C)COC(=O)C(=C)C | 4.22% (inactive) | 
O=C(CCN1CCN(CCO)CC1)N1c2ccccc2Sc2ccc(C(F)(F)F)cc21 | 8.67% (inactive) | 
CCCCCCCCCC(C)=O | -2.38% [at 78.9 µM] (inactive) | 
Cc1cccc(C)c1OCC(C)N (stereo not given) | 9.13% (inactive) | 
Nc1ccc2cc(S(=O)(=O)O)cc(O)c2c1 | -5.63% (inactive) | 
CC(C)=O |  | inactive
CCC(C=O)CC | -0.159% [at 78.9 µM] (inactive) | 

Structure (SMILES) | viability change, negative = cytotoxic | outcome
C[C@H](CCC(=O)O)[C@H]1CC[C@H]2[C@@H]3C(=O)C[C@@H]4CC(=O)CC[C@]4(C)[C@H]3CC(=O)[C@]12C | 27.2% (inactive) | 
Nc1cccc(O)c1 | -14.7% [at 78.9 µM] (inactive) | 
O=C(Nc1ccc(Cl)c(Cl)c1)C1CC1 | -1.45% (inactive) | 
C=Cc1ccccn1 | 0.988% [at 78.9 µM] (inactive) | 
C=C(C)C(=O)OCCOP(=O)(O)OCCOC(=O)C(=C)C | 11.7% (inactive) | 
c1ccc2c(c1)ccc1c3ccccc3ccc21 | 0.26% (inactive) | 
O=C1c2cccc3c2[C@H](CCC3)CN1[C@@H]1CN2CCC1CC2 | -16.9% (inactive) | 
O=Cc1ccc(Cl)c(Cl)c1 | 0.253% [at 78.9 µM] (inactive) | 
Nc1ncnc(Nc2ccccc2)n1 | 5.55% (inactive) | 
NCCS |  | inactive
Cc1ccccc1N=O | -3.46% [at 78.9 µM] (inactive) | 
CC(C)(C)c1cc(CCC(=O)NN)cc(C(C)(C)C)c1O | -0.178% (inactive) | 
CC(CN)CC(C)(C)CCN (stereo not given) | 9.49% [at 78.9 µM] (inactive) | 
CCN(C)C(=O)Oc1cccc([C@H](C)N(C)C)c1 | 0.0888% (inactive) | 
CCCCOCCOC(=O)COc1nc(Cl)c(Cl)cc1Cl | -7.08% (inactive) | 
CC(CC=O)CCCC(C)(C)O (stereo not given) |  | inactive
O=C(OCC(COC(=O)c1cccnc1)(COC(=O)c1cccnc1)COC(=O)c1cccnc1)c1cccnc1 | -7.36% (inactive) | 
COCCOC(=O)C1=C(C)NC(C)=C(C(=O)OC(C)C)C1c1cccc([N+](=O)[O-])c1 (stereo not given) | 4.49% (inactive) | 
CCCCCCCCCCl | 17.7% [at 78.9 µM] (inactive) | 
CCN1CCc2nc(N)oc2CC1 | -6.31% (inactive) | 
